Results as given in PubChem BioAssay.
Calls of active or inactive are those of the source.

How the values were obtained:
[1] = binders of probe aFSTL3 on microarray, primary screen, stem cell growth factor project, biochemical, small-molecule microarray, fluorescence 635/667 (AID 1064); details: higher = more signal;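 also: measures binding of the biotinylated anti-FSTL3 antibody to printed compounds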
[2] = binders from COS7 lysate, DM2A8 probe, primary screen, torsin A project, cell lysate, small-molecule microarray, fluorescence 635/667 (AID 1065); details: higher = more signal, COS7 lysate expressing mutant human TOR1A
[3] = binders of probe aFGF2 on microarray, primary screen, stem cell growth factor project, biochemical, small-molecule microarray, fluorescence 635/667 (AID 1067); details: higher = more signal;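 also: measures binding of biotinylated aFGF2 protein to printed compounds on slides; z-score merges feature fluorescence and signal-to-noise across triplicate slides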
[4] = binders of probe aFGF10 on microarray, primary screen, stem cell growth factor project, biochemical, small-molecule microarray, fluorescence 635/667 (AID 1071); details: higher = more signal;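 also: score merges 667 nm spot intensity and signal to noise from triplicate slides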
[5] = molecular target: Neurogenic locus notch homolog protein 2 (Homo sapiens) (UniProt Q04721); assay: Notch2 binders on small-molecule microarrays, primary screen, biochemical, small-molecule microarray, 635 nm fluorescence, stem cell growth factors (AID 1073); details: Notch2 binding, higher = more signal
Neurogenic locus notch homolog protein 2 (Homo sapiens), sequence (Q04721 whole entry, looked up, canonical isoform): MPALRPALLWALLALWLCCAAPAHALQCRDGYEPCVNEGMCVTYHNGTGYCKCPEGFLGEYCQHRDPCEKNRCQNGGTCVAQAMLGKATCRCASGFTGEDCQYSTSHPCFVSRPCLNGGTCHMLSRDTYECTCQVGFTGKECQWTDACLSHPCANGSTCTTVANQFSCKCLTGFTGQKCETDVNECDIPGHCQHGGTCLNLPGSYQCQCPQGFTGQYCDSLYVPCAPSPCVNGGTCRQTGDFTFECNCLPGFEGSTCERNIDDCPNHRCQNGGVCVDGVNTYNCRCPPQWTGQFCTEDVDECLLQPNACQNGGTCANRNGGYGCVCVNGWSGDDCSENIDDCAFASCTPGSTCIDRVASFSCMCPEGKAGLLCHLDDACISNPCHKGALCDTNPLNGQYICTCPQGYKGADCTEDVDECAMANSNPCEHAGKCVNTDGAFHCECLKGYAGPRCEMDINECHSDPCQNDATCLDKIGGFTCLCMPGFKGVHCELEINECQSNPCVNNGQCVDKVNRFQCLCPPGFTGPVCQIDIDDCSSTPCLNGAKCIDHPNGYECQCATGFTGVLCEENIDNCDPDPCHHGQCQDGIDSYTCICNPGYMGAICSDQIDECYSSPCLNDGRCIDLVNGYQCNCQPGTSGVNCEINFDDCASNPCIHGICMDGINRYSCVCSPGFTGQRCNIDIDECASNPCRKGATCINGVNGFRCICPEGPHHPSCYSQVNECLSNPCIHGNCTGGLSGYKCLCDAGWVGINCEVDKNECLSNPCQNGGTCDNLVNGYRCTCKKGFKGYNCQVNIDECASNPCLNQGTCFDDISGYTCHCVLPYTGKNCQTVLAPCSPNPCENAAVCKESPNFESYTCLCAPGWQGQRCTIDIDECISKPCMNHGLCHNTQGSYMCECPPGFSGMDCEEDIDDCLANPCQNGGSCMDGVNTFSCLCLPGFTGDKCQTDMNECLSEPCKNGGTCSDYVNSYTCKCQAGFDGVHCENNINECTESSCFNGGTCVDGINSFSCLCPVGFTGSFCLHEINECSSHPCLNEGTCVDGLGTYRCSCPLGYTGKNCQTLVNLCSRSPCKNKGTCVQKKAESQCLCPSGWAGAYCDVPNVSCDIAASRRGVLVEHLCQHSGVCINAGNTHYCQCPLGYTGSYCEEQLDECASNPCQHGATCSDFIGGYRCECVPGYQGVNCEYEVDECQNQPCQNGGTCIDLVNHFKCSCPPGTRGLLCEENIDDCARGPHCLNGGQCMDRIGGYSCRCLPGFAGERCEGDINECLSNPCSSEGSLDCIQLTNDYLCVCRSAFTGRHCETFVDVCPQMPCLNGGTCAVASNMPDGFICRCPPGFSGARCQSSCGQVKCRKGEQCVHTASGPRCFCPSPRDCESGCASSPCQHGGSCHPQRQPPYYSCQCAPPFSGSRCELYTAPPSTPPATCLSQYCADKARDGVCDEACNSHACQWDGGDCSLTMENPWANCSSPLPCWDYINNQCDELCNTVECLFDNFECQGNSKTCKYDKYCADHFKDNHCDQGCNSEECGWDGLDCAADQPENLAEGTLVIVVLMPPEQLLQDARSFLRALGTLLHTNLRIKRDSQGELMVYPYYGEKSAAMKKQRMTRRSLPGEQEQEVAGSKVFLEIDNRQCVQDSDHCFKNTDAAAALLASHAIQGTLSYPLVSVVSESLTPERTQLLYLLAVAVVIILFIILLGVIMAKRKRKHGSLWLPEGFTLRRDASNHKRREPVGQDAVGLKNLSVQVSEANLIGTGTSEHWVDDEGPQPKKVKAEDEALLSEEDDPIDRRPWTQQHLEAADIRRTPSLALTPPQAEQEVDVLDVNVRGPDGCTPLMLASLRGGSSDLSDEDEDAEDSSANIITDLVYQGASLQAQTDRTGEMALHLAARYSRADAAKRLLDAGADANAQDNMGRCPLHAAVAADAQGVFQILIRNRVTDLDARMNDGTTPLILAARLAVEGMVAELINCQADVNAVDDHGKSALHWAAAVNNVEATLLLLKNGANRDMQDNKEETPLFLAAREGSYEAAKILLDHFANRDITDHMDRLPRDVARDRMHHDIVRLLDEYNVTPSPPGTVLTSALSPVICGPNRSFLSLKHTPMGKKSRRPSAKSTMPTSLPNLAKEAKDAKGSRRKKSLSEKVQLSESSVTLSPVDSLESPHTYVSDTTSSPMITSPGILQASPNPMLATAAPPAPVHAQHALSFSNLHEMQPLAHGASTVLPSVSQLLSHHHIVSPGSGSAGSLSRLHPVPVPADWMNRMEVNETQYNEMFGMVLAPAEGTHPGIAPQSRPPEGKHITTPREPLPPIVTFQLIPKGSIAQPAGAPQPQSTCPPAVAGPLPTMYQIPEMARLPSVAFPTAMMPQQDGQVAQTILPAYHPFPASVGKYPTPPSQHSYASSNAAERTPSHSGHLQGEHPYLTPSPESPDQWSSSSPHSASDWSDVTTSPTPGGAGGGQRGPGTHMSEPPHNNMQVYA

[6] = molecular target: Pro-neuregulin-1, membrane-bound isoform (Homo sapiens) (UniProt Q02297); assay: NRG1 binders on small-molecule microarrays, primary screen, psychiatric disease protein project, biochemical, small-molecule microarray, fluorescence 635/667 (AID 1075); details: NRG1 binding, 635 nm fluorescence, higher = more signal;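 also: score combines 667 nm spot fluorescence with signal to noise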
Pro-neuregulin-1, membrane-bound isoform (Homo sapiens), sequence (Q02297 whole entry, looked up, the tested form may be a part, canonical isoform): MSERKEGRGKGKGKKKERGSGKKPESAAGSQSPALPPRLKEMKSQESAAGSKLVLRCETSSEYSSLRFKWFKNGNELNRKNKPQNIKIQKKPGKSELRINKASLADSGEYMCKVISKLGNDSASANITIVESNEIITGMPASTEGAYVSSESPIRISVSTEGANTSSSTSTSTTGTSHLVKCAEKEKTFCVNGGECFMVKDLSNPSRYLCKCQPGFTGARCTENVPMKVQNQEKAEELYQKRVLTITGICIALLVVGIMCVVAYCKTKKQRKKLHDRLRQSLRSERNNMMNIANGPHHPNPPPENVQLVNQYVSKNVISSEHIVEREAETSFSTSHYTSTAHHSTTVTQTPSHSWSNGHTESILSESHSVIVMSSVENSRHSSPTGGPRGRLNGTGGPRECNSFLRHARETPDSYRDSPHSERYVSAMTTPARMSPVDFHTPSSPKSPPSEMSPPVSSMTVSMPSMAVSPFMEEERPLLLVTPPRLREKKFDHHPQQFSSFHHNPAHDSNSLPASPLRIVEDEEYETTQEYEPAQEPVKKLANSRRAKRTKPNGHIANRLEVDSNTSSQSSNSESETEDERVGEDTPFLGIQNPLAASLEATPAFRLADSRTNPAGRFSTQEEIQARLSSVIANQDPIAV

[7] = test system: Neuregulin-1 EGF-like domain; assay: binders of neuregulin-1 EGF-like domain, primary screen, biochemical, small-molecule microarray, 635 nm fluorescence (AID 1081); details: small-molecule microarray binding, higher = more signal;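 also: binding of the protein to compounds printed on small-molecule microarray slides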
[8] = FRG1 promoter luciferase signal modulators, primary screen, FRG1 inhibition for FSHD, cell-based, C2C12 myotubes, firefly/Renilla luciferase, luminescence (AID 1084); details: higher = more signal, called active from +8 up or from −8 down
[9] = binders of probe aFST on microarray, primary screen, stem cell growth factor project, biochemical, small-molecule microarray, fluorescence 635/667 (AID 1086); details: higher = more signal;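 also: score merges 667 nm fluorescence with signal-to-noise of each printed compound spot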
[10] = binders of probe aHhip on microarray, primary screen, stem cell growth factor project, biochemical, small-molecule microarray, fluorescence 635/667 (AID 1087); details: higher = more signal;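 also: score merges spot fluorescence at 667nm with spot signal to noise ratio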
[11] = test system: PRMT1 (protein arginine N-methyltransferase 1); assay: PRMT1 binders on small-molecule microarrays, primary screen, biochemical, small-molecule microarray, 635 nm fluorescence (AID 1088); details: small-molecule microarray binding, higher = more signal;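 also: binding of Prmt1 protein to compounds spotted on small-molecule microarray slides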
[12] = yeast growth modulation, basal conditions, primary screen, YJM789 clinical isolate, OD600, 24 h (AID 1089);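 also: growth of clinical yeast isolate S. cerevisiae YJM 789 seeded 1000 cells per well; test concentration not given here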; details: S. cerevisiae YJM789 growth, higher = more signal, called active from +8 up or from −8 down
[13] = fission yeast growth modulation, primary screen, strain 972, OD600, 24 h, no modulator (AID 1090);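 also: basal condition with compound alone and no growth modifier present; test concentration not given here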; details: S. pombe 972 growth, higher = more signal, called active from +8 up or from −8 down
[14] = S. cerevisiae growth modulation with rapamycin, primary screen, strain BY4716, OD600, 96 h (AID 1091); details: higher = more signal, called active from +8 up or from −8 down; also: test concentration not given here
[15] = molecular target: Torsin-1A-interacting protein 2 (Homo sapiens) (UniProt Q8NFQ8); assay: LULL1 binders on small-molecule microarray, primary screen, cell lysate, human LULL1 lysate, 635/667 nm fluorescence (AID 1092); details: hLULL1 lysate binding, 635 nm fluorescence, higher = more signal;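 also: probe is lysate of COS7 cells overexpressing human LULL1; score merges per-feature 667 nm fluorescence with signal-to-noise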
Torsin-1A-interacting protein 2 (Homo sapiens), sequence (Q8NFQ8 whole entry, looked up): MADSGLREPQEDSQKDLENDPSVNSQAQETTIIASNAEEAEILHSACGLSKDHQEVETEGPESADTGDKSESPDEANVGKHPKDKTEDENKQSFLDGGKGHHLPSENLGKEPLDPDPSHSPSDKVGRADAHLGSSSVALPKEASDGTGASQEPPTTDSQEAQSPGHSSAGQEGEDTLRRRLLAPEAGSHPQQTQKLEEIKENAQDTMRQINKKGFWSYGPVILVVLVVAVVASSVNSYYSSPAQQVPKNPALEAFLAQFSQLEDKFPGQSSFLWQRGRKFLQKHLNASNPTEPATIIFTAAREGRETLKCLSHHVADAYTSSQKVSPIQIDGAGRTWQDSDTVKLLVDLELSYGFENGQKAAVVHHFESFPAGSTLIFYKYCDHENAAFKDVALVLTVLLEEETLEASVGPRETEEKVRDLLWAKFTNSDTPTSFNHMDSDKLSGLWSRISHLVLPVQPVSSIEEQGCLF

[16] = E. coli growth modulation, two-sided OD650, primary screen, E. coli filamentation project, strain DRC41, 24 h (AID 1093); details: OD650, 24 h, higher = more signal, called active from +8 up or from −8 down;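 also: MC1000 strain lacking acrAB efflux and sulA so SOS filamentation is blocked; test concentration not given here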

Compound | composite z-score [1] | composite z-score [2] | composite z-score [3] | composite z-score [4] | composite z-score [5] | composite z-score [6] | composite z-score [7] | z-score [8] | composite z-score [9] | composite z-score [10] | composite z-score [11] | z-score [12] | z-score [13] | z-score [14] | composite z-score [15] | z-score [16]
CCN(CC)c1ccc(N2CC=CC34O[C@@H]5C=CCOC(=O)[C@@H]5[C@H]3C(=O)N(C(C)CO)[C@@H]4C2=O)cc1 (stereo not given in full) | 0.652 | -0.893 | -0.171 | -0.784 | -1.58 | 0.392 | 0.344 | 0.403 (inactive) | -0.278 | -0.0296 | -1.48 | -0.185 (inactive) | -1.4 (inactive) | -0.8 (inactive) | -0.151 | 1.7 (inactive)
COc1ccc([Si](C)(C)[C@H]2[C@H](CC(=O)N(CCO)Cc3ccccc3)O[C@@]3(C(=O)N(Cc4ccc(N5CCC5=O)cc4)c4ccccc43)[C@@H]2C)cc1 | 0.278 | 0.323 | -0.128 | -1.07 | -0.741 | 1.02 | 0.469 | -2.75 (inactive) | -0.336 | -0.226 | 0.499 | 0.478 (inactive) | 0.617 (inactive) | 1.96 (inactive) | 0.953 | 1.48 (inactive)
Cc1ccc(N2C(=O)c3ccccc3[C@](C)(C(=O)NC3CC3)[C@@H]2c2ccc(CO)cc2)nc1 | 0.879 | -0.241 | -0.0948 | -0.325 | -0.344 | -0.474 | -0.0515 | 0.843 (inactive) | 0.406 | -0.0047 | -0.349 | 0.0474 (inactive) | -0.981 (inactive) | -0.69 (inactive) | 0.244 | 0.949 (inactive)
[N-]=[N+]=NCc1ccccc1C[C@@]1(C(=O)NCc2ccccc2)N=C(c2ccc(OCCCO)cc2)O[C@@H]1c1ccccc1 | 1.16 | 0.997 | 0.0336 | 0.422 | 0.853 | 0.457 | 0.856 | -3.28 (inactive) | 0.551 | -0.191 | 0.475 | 1.06 (inactive) | 0.393 (inactive) | 32.7 (active) | 1.82 | 2.1 (inactive)
COCCCNC(=O)[C@@]1(C)c2ccccc2C(=O)N(Cc2cc(F)cc(C(F)(F)F)c2)[C@H]1c1ccc(CO)cc1 | 1.57 | -0.12 | -0.145 | -0.103 | -1.19 | 0.595 | 1.45 | -1.65 (inactive) | -0.738 | -0.196 | 0.851 | 1.65 (inactive) | -0.351 (inactive) | 0.459 (inactive) | 2.32 | 0.985 (inactive)
CC(C)CNC(=O)[C@@H]1c2ccccc2C(=O)N(Cc2ccc(OC(F)(F)F)cc2)[C@H]1c1ccc(CO)cc1 | -0.0768 | 0.849 | -0.0095 | 0.34 | 0.988 | 1.15 | 1.21 | -2.61 (inactive) | 0.941 | -0.206 | 1.54 | -1.87 (inactive) | -2.91 (inactive) | -1.06 (inactive) | 3.01 | 3.96 (inactive)
C=CC[C@]1(C(=O)N2CCCCC2)COC(c2ccc(OCCCO)cc2)=N1 | 0.892 | 0.586 | -0.153 | -1.44 | -1.58 | 1.05 | 0.796 | -2.05 (inactive) | -0.329 | -0.251 | 0.517 | -0.485 (inactive) | -5.08 (inactive) | -2.75 (inactive) | 2.43 | 1.16 (inactive)
O=C1c2ccccc2[C@@]2(Cc3ccccc3N(CC(F)(F)F)C2=O)[C@H](c2ccc(CO)cc2)N1Cc1ccccc1C(F)(F)F | 0.886 | -0.752 | -0.131 | -0.597 | -1.34 | -0.61 | -1.2 | -0.435 (inactive) | -0.596 | -0.191 | 0.52 | -0.84 (inactive) | -1.25 (inactive) | -1.12 (inactive) | 0.394 | 0.886 (inactive)
CC(C)[C@@H](C(=O)O)n1cc(-c2ccccn2)nn1 | 0.22 | 0.424 | -0.378 | 0.458 | 0.537 | 0.419 | 0.961 | 0.0328 (inactive) | 0.659 | 0.0274 | 0.575 | 0.0655 (inactive) | -0.477 (inactive) | -0.353 (inactive) | 0.88 | 1.99 (inactive)
COc1ccc([Si](C)(C)[C@@H]2[C@@H](CC(=O)N3CCC[C@H]3CO)O[C@]3(C(=O)N(Cc4ccc(N5CCC5=O)cc4)c4ccccc43)[C@H]2C)cc1 | -0.142 | 0.783 | -0.071 | 0.66 | 0.747 | 0.583 | 1.07 | -1.17 (inactive) | 0.187 | 0.245 | 1.55 | -0.556 (inactive) | -0.228 (inactive) | -0.69 (inactive) | 2.12 | 0.673 (inactive)
